mHTT-CaM PPI inh = disrupts binding of mutant huntingtin to calmodulin | P42858 | AlphaScreen His-mHTT/GST-CaM binding, luminescence | inhibition, % at 15 µM | actives 3.6% (n = 190,000) | AID 1671202;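 note: 0% = both proteins with DMSO and 100% = one protein alone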
Pf apPOL block = Pf-apPOL DNA polymerase inhibition | Recombinant Pf-apPOL, molecular beacon fluorescence, 1.5 h | inhibition, % at 10 µM | actives 0.25% (n = 210,000)
The depositor's hits bear a star; i = inactive; nt = no result given. The entries come from a sample that favours hits as a whole. Cut-off read from the data, not from the text of the source: active = inhibition above about 50%; inactive = the rest.

SMILES	mHTT-CaM PPI inh	Pf apPOL block
CSc1cccc(NC(=O)c2ccc(Br)cc2)c1	-9.8	6.8
CCCCC[C@@H](C)N1C[C@@H](COCc2ccccc2)Oc2cc(N3CC[C@H](O)C3)ccc2S1(=O)=O	89.7*	-3.3
COc1cccc(NC(=O)c2cc3c(n2C)CCN(Cc2ccc(F)cc2)C3)c1	25.9	-5.6
O=[N+]([O-])c1ccc(Cc2ccncc2)cc1	-1.4	-5.5
CS(=O)(=O)NCCNc1ccc([N+](=O)[O-])cc1Cl	4.3	-3.6
O=C1NC(/C=C/c2ccccc2)Nc2sc3c(c21)CCCC3 (stereo unspecified)	66.0*	-5.4
O=[N+]([O-])c1cccc(C2Nc3ccccc3-c3nc4ccccc4n32)c1 (stereo unspecified)	32.0	-29.8
Cc1ccc(Cl)cc1N1CCN(CC(O)COc2ccccc2[N+](=O)[O-])CC1 (stereo unspecified)	90.8*	5.8
CC(C)Oc1ccc(C(=O)Nc2cc(-c3nc4ncccc4o3)ccc2Cl)cc1	6.0	-7.3
O=C(NC(Nc1cccc([N+](=O)[O-])c1)C(Cl)(Cl)Cl)c1cccc([N+](=O)[O-])c1 (stereo unspecified)	54.0*	-2.4
Cc1cc(C)c(C)c(S(=O)(=O)N2CCC(c3noc(-c4ccccc4)n3)CC2)c1C	-4.9	-4.2
O=C(NCc1ccc(Cl)cc1)C1CCN(c2cncnc2N2CCCC2)CC1	70.1*	-4.4
CCN(CC)c1nc2c(c(=O)[nH]c(=O)n2C)n1CC	2.9	1.9
COc1ccc(-c2ncc3c(n2)CCN(C(=O)Nc2cccc(C(C)=O)c2)C3)cc1	5.1	-4.6
CCOC=C1SC(=S)N(CCc2ccccc2)C1=O	nt	-7.7
Cc1cc(C(c2ccccc2)c2cc(C)c(N)c(C)c2)cc(C)c1N	80.4*	-4.2
O=C(CN1CCCC1)Nc1c2c(nc3c1CCC3)CCC2	2.0	-10.3
COc1cccc(C(=O)N2CCc3c(c(C(=O)NCc4ccc5c(c4)OCO5)nn3C)C2)c1	50.9*	-2.5
COc1ccc(C(O)CN2CCN(c3ccccc3Cl)CC2)cc1OC (stereo unspecified)	13.0	-7.4
CN(C)c1ccc(CNC(=O)c2cn3cc(Cl)ccc3n2)cc1	14.6	-0.3
CCOc1ccc(NC(=O)Cn2ncc3c(c2=O)N(C2CC2)C(=O)CS3)cc1	0.5	2.4
O=C(NCc1ccncc1)C1CCN(C(=O)Cc2ccccc2)CC1	-0.2	-2.5
COc1ccccc1C1N(c2ccc(Cl)c(Cl)c2)C(=O)N2CCCN12 (stereo unspecified)	100.0*	-2.1
O=C1C(Nc2cccc(O)c2)=C(N2CCCCC2)C(=O)c2ccccc21	36.1	-4.5
Nc1ccc(C2Nc3ccccc3C3C=CCC32)cc1 (stereo unspecified)	85.3*	-11.1
SMILES	mHTT-CaM PPI inh	Pf apPOL block
Cc1nc2cc(NC(=O)Cc3csc(NC(=O)c4ccc(=O)[nH]c4)n3)ccc2s1	58.6*	9.1
Cc1ccc(-c2cc(C3CCN(C(=O)c4ccccn4)CC3)[nH]n2)cc1	17.6	-10.8
O=C(O)C(Cc1c[nH]c2ccccc12)NC(=O)C12CC3CC(CC(C3)C1)C2 (stereo unspecified)	8.3	0.3
CC1(C(=O)NCc2ccccc2)CCCN(C(=O)Nc2ccc(F)cc2)C1 (stereo unspecified)	-7.0	-2.3
O=C(Nc1ccccc1)C1C(c2ccccc2)C1(Cl)Cl (stereo unspecified)	-33.4	-8.4
O=C1Nc2ccccc2C12CCN(S(=O)(=O)c1cccc(Cl)c1)C2 (stereo unspecified)	76.8*	-1.2
CC1=C(C(=O)Nc2ccccc2)C(c2ccccc2)n2c(s/c(=C\c3ccco3)c2=O)=N1 (stereo unspecified)	9.0	0.3
O=C(/C=C/c1ccc(-c2ccccc2[N+](=O)[O-])o1)c1cc2ccccc2o1	76.6*	11.4
CC1N=C2c3ccccc3N=C(SCC(=O)c3ccccc3)N2C1=O (stereo unspecified)	2.0	-3.3
NC(=O)CCSCCC(N)=O	nt	-4.4
Cc1n[nH]c(C)c1Sc1ccccc1N=Cc1c(C)[nH]n(-c2ccccc2)c1=O	88.0*	-4.3
O=C(Nc1ccc(-c2ccc([N+](=O)[O-])cc2)cc1)c1ccco1	2.0	-2.1
NC(=NOC(=O)C1CCc2ccccc2O1)c1ccc(C(F)(F)F)cc1 (stereo unspecified)	nt	-8.8
COc1ccc(/C=C(\C#N)c2nc(-c3ccc(OC)c(OC)c3)cs2)cc1O	1.2	0.5
CCN(CC)c1ccc(NC(=O)c2ccc(OC)cc2OC)cc1	66.9*	0.1
COc1ncccc1CN(C)C(=O)c1sccc1C	-4.5	1.7
O=C(O)c1ccc(Nc2nc(-c3cccnc3)cs2)cc1	-4.5	-4.3
Cc1ccc2nc(/C(C#N)=C/C=C/c3ccco3)[nH]c2c1	67.2*	-6.9
Cc1cc(N2CCOCC2)c2c(N)ccc(C)c2n1	8.7	-3.0
Cc1cc([N+](=O)[O-])ccc1NC(=O)COc1ccccc1C	0.8	4.2
O=C(Nc1cccc(Cl)c1)c1cc([N+](=O)[O-])ccc1NCCO	94.0*	1.0
O=C(NCc1cccc(Cl)c1)c1cc2n(n1)CCCN(Cc1ccc(Cl)cc1)C2=O	64.2*	12.4
O=S(=O)(N(Cc1ccccc1)[C@H](CO)Cc1ccccc1)N(Cc1ccccc1)[C@H](CO)Cc1ccccc1	0.5	-1.5
Cc1ccc2c(c1)NC1(CCN(C(=O)c3ccc(Cl)cc3)CC1)c1cccn1-2	52.8*	-5.7
CC(C)N1CC2=C(OC(N)=C(C#N)C2c2cccs2)/C(=C/c2cccs2)C1 (stereo unspecified)	65.8*	nt
SMILES	mHTT-CaM PPI inh	Pf apPOL block
O=C1OC(c2ccccc2Cl)=N/C1=C\c1ccc(Cl)cc1	3.0	-6.8
N#Cc1ccccc1NC(=O)C(=O)NCCc1ccsc1	-6.9	-5.7
CC(=O)c1sc(NC(=O)C2CCCN(S(C)(=O)=O)C2)nc1C (stereo unspecified)	-19.2	-0.1
Cc1cc(C)c(C#N)c(OC(=O)c2cccs2)n1	nt	2.4
COc1ccccc1Nc1nc(-c2c(C)nc3sccn23)cs1	80.0*	-3.7
COc1ccc(-c2c(C)[nH]n3c(=O)cc(-c4ccccc4)nc23)cc1	73.0*	1.7
CCN1c2ccc(C)cc2C(=O)NC12CCN(C(=O)c1ccc(Cl)cc1)CC2	-5.6	-4.4
CC(=O)Nc1ccc2c(c1)C1C=CCC1C(c1ccccc1[N+](=O)[O-])N2 (stereo unspecified)	64.6*	6.5
COc1cccc(NC(=O)CN(C2CCCCC2)S(=O)(=O)c2ccc(OC)c(OC)c2)c1	10.9	-1.1
O=C(CCc1nc(-c2ccccn2)no1)NCc1ccc2c(c1)OCO2	nt	0.0
O=C(CSc1nnc(-c2cccnc2)o1)c1cccc([N+](=O)[O-])c1	-2.0	6.6
N#CC1=C(N)OC2=C(C(=O)CCC2)C1c1cc2c(cc1[N+](=O)[O-])OCO2 (stereo unspecified)	90.3*	-0.1
Cc1c(C(=O)NCc2ccccc2Cl)oc2ccc(S(=O)(=O)N3CCCC3)cc12	-2.0	-1.3
O=C(NCc1ccccc1)c1ccn2c(-c3cc(F)cc(F)c3)nnc2c1	4.2	-2.7
Cc1nc(-c2ccc(N3CCN(C(=O)c4ccco4)CC3)nc2)no1	-10.6	-8.7

Source: PubChem (University of Kansas High Throughput Screening Laboratory)
